We go through five molecules from PubChem BioAssay.

Active and inactive are the calls of the source.

For test [1], the system named is Human papillomavirus type 1a protein E7 (residues 44-93). In words: HPV1a E7 fragment binders on microarrays, primary screen, biochemical, small-molecule microarray, residues 44-93, 635 nm fluorescence (AID 1108).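 Further: E7 fragment applied at 1 µg/mL in TBST for 1 h at 4 C; score combines spot fluorescence with its signal to noise ratio.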 The conditions noted are these: small-molecule microarray binding, fluorescence 635 nm; higher = more signal.
Test [2] can be described thus: modulators of HCV replicon luciferase signal, primary screen, HCV replication inhibitor project, Huh7 cells, luciferase reporter (AID 1109).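 Further: huh7 hepatoma cells harbouring a luciferase neomycin HCV replicon reporter; luciferase luminescence as measure of HCV replicon replication; test concentration not given here.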 The conditions noted are these: 48 h, higher = more signal. A general note: Replicon systems follow genome replication, usually without infectious particles.
For test [3], the target named is Left-right determination factor 2 (Homo sapiens) (UniProt O00292). Kind of test: LEFTY2 binders on small-molecule microarrays, primary screen, biochemical, small-molecule microarray, 635 nm fluorescence scan (AID 1110). The settings on record: LEFTY2 binding, higher = more signal.
Sequence of Left-right determination factor 2 (Homo sapiens) (O00292 whole entry, looked up): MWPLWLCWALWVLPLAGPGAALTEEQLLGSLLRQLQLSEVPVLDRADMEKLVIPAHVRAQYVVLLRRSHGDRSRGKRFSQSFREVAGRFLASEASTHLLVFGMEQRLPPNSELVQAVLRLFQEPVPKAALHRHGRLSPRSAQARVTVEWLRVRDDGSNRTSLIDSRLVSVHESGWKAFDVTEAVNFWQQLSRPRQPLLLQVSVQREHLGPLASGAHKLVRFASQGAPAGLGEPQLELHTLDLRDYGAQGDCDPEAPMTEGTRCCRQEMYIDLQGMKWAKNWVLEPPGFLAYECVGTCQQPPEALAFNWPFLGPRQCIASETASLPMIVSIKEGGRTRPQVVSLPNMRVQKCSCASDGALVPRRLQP
In test [4] the target is Calmodulin-1 (Homo sapiens) (UniProt P0DP23). Kind of test: CALM1 binders on microarrays, EGTA buffer, profiling panel, biochemical, small-molecule microarray, Cy5-labelled CALM1 (AID 1111).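 Further: labelled calmodulin applied in Tris saline Tween buffer holding calcium plus EGTA and DTT.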 The settings on record: Cy5-CALM1 binding fluorescence, higher = more signal.
The target is the same in test [5]. In words: calcium-bound CALM1 binders on microarrays, profiling panel, artefact control for SMM control-protein annotation, biochemical, small-molecule microarray, Cy5-labelled CALM1, plus calcium (AID 1112).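 Further: score merges spot fluorescence with signal to noise from triplicate slides.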 The conditions noted are these: Cy5-CALM1 binding fluorescence, higher = more signal.
A short description of test [6]: small-molecule microarray binders of probe aWnt5a, primary screen, biochemical, biotinylated probe, 635/667 nm fluorescence (AID 1113).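 Further: score merges 667 nm fluorescence intensity with signal-to-noise per printed feature.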 The conditions noted are these: higher = more signal.
Test [7] is described as follows: small-molecule microarray binders of probe aShh, primary screen, biochemical, biotinylated probe, 635/667 nm fluorescence (AID 1114).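 Further: probe is biotin-labelled aShh protein from a stem cell growth factor screen; measures binding of labelled protein to compounds printed on the slide; score merges feature fluorescence at 667 nm with signal-to-noise.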 The conditions noted are these: higher = more signal.
Test [8] is described as follows: small-molecule microarray binders of probe aNog, primary screen, biochemical, biotinylated probe, 635/667 nm fluorescence (AID 1115).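 Further: probe is biotinylated aNog protein used at 0.15 µg/mL for 1 h at 4 C; z-score combines 667 nm fluorescence of each spot with its signal to noise.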 The settings on record: higher = more signal.
For test [9], the target named is Torsin-1A-interacting protein 1 (Homo sapiens) (UniProt Q5JTV8). In words: LAP1 binders from COS7 cell lysate, primary screen, small-molecule microarray, 635/667 nm fluorescence (AID 1116). The settings on record: COS7-hLAP1 lysate binding, 635 nm fluorescence, higher = more signal.
Sequence of Torsin-1A-interacting protein 1 (Homo sapiens) (Q5JTV8 whole entry, looked up): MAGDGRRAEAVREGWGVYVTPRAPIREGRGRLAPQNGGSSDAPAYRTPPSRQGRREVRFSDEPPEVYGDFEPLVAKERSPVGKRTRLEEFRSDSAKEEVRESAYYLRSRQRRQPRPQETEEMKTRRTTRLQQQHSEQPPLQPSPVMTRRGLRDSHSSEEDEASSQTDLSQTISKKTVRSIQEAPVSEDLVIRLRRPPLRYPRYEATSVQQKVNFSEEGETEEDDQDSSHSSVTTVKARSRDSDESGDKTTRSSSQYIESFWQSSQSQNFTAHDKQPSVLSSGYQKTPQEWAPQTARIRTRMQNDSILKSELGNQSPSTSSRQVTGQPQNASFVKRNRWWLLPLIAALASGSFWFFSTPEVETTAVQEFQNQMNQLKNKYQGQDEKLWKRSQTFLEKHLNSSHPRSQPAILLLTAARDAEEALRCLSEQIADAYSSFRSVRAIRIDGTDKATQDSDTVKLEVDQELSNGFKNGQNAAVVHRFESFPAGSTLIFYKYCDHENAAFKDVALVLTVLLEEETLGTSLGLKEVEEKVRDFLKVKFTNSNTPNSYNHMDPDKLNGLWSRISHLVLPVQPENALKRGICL
The target in test [10] is Alpha-bungarotoxin (Bungarus multicinctus) (UniProt P60615). In words: alpha-bungarotoxin binders on microarray, profiling panel, artefact control for SMM control protein annotation, biochemical, small-molecule microarray, Alexa647 label, 635/667 nm fluorescence (AID 1117). The settings on record: alpha-BTX-A647 binding fluorescence, higher = more signal.
Sequence of Alpha-bungarotoxin (Bungarus multicinctus) (P60615 whole entry, looked up): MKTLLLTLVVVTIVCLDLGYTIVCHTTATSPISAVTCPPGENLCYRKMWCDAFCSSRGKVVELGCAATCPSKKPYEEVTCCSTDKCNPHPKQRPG
In test [11] the target is Albumin (Bos taurus) (UniProt P02769). Kind of test: bovine serum albumin binders on microarray, profiling panel, artefact control for SMM control protein annotation, biochemical, small-molecule microarray, Alexa647 label, 635/667 nm fluorescence (AID 1118).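 Further: score merges 667 nm emission intensity and signal-to-noise per printed compound spot.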 The conditions noted are these: BSA-A647 binding, fluorescence 635 nm, higher = more signal.
Sequence of Albumin (Bos taurus) (P02769 whole entry, looked up): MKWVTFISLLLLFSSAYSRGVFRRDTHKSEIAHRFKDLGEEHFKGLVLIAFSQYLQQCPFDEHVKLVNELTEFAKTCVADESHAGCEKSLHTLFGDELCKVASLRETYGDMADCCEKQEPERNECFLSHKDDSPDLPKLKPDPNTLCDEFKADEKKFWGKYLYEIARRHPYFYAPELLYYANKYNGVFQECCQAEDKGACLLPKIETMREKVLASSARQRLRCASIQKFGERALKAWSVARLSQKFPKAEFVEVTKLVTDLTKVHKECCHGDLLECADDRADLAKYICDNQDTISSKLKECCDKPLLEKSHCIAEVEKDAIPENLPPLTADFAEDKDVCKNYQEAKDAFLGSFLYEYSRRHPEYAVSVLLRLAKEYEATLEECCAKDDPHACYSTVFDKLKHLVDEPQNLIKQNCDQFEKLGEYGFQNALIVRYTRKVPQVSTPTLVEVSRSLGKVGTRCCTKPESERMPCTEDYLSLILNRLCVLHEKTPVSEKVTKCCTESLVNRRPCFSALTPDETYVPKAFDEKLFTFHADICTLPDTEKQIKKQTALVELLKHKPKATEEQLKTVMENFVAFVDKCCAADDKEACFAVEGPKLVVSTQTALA
Test [12] can be described thus: small-molecule microarray binders of probe aXIP, primary screen, biochemical, NeuroSMM set, 635/667 nm fluorescence (AID 1119).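 Further: probe is the protein aXip251-270 applied at 1 µg/mL to compound-printed slides; binding of probe to printed compounds measured as 667 nm fluorescence plus signal to noise.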 The settings on record: higher = more signal, called active from +8 up or from −8 down.
Test [13] can be described thus: small-molecule binders of probe aNOTCH3, primary screen, biochemical, small-molecule microarray, 635/667 nm fluorescence (AID 1120).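 Further: probe is a biotin-tagged antibody raised against NOTCH3 rather than NOTCH3 protein; score merges spot fluorescence near 667 nm with spot signal to noise.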 The conditions noted are these: higher = more signal.
Test [14] is described as follows: small-molecule binders of probe aNOTCH2, primary screen, biochemical, small-molecule microarray, 635/667 nm fluorescence (AID 1121).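 Further: score merges feature fluorescence read at 667 nm with its signal to noise.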 The settings on record: higher = more signal.
Test [15] concerns the target Carbonic anhydrase 2 (Homo sapiens) (UniProt P00918). In words: CAII small-molecule binders, profiling panel, biochemical, small-molecule microarray, Alexa647-labelled CAII (AID 1122). The settings on record: CAII-A647 binding fluorescence, higher = more signal.
Test [16] can be described thus: COS7 lysate on small-molecule microarray, probe aHis, 635 nm (AID 1123).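 Further: z-score combines 667nm fluorescence intensity with signal-to-noise per printed compound spot.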 The settings on record: COS7 cell lysate, fluorescence, higher = more signal.
A short description of test [17]: compound binding in COS7 lysate, probe aLAP1, primary screen, cell lysate, small-molecule microarray (AID 1124).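 Further: lysate comes from COS7 cells expressing LAP1 and is applied at 0.3 µg/mL; score merges spot fluorescence near 667 nm with signal-to-noise over triplicate slides.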 The conditions noted are these: probe aLAP1, fluorescence, higher = more signal.
Test [18] has as its system Sam68 (KHDRBS1). Kind of test: Sam68 small-molecule binders, primary screen, biochemical, small-molecule microarray, 635 nm fluorescence (AID 1125).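 Further: score merges 667 nm channel intensity with signal to noise over triplicate slides.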 The conditions noted are these: small-molecule microarray binding, higher = more signal.
The test system of test [19] is Chordin-like protein 2 (CHRDL2). Kind of test: CHRDL2 small-molecule binders, primary screen, biochemical, small-molecule microarray, 635 nm fluorescence (AID 1126).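 Further: printed compound slides probed with Chrdl2 protein at 4 µg/mL for 1 h at 4 C; score merges 667 nm emission intensity with signal to noise over three replicate slides.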 The settings on record: small-molecule microarray binding, fluorescence 635 nm; higher = more signal.
For test [20], the target named is Concanavalin-A (Canavalia ensiformis) (UniProt P02866). Kind of test: ConA small-molecule binders, primary screen, artefact control for SMM control protein annotation, biochemical, small-molecule microarray, Alexa647 label, 635 nm (AID 1127).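 Further: z combines 667 nm emission intensity with signal-to-noise across three replicate slides.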 The settings on record: ConA-A647 binding fluorescence, higher = more signal.
Sequence of Concanavalin-A (Canavalia ensiformis) (P02866 whole entry, looked up): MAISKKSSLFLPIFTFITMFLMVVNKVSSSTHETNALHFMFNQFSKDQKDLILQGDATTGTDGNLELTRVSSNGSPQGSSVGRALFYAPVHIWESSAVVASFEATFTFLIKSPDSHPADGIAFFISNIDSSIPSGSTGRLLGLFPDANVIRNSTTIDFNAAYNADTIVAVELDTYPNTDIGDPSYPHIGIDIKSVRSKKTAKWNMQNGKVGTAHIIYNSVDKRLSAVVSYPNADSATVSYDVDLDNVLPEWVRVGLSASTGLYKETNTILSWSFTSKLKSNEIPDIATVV

Turning to `CCCCC=C[C@@H](NC(=O)CCc1ccccc1)c1ccccc1`, the composite z-score in [1] amounted to 1.38; in [3], 0.151; in [4] it was 0.504; in test [5], 0.57; in test [6] it was 0.145; in test [7], 1.11. Further, the composite z-score came to 1.11 in test [8]; 1.49 in [9]; 1.19 in [10]; 0.585 in [11]; 0.23 in test [13]; 0.0409 in test [14]. Moreover, the composite z-score amounted to 0.689 in test [15]; 2.37 in [16]; 0.785 in [17]; 1.2 in [18]; 0.0782 in test [19]; 1.12 in test [20]. The z-score in test [2] is -2.6. In addition, the composite Z-score in test [12] was 1.46 (inactive).
Turning to `O=C1O[C@H](c2ccccc2)[C@H](c2ccccc2)N2[C@H]1[C@@H](C(=O)N1CCN(c3ncccn3)CC1)[C@]1(C(=O)Nc3ccc(C#CCCO)cc31)[C@H]2c1ccccc1OCCO`, the composite z-score is 1.02 in test [1]; 0.708 in [3]; 1.46 in test [4]; 0.12 in test [5]; -0.091 in test [6]; 0.126 in test [7]. Also, the composite z-score in test [8] is 0.576; in [9], 0.453; in [10], 1.77; in test [11], 0.759; in [13], -0.0918; in test [14], -0.0533. Moreover, the composite z-score in [15] was 0.556; in test [16], 2.03; in [17] it was 1.38; in test [18], 1.3; in test [19], 0.231; in [20] it was 1.11. For the same molecule, the z-score in test [2] is -1.49. Also, the composite Z-score in test [12] was -0.215 (inactive).
With `COC(=O)[C@@]1(Cc2ccccc2)[C@H]2c3cc(C(=O)N(C)C)n(Cc4ccccn4)c3C[C@H]2CN1C(=O)c1ccccc1`, the composite z-score in test [1] was -0.271; in test [3], -0.0545; in [4] it was 1.92; in [5] it was 1.35; in test [6] it was 0.241; in test [7], -0.0849. Also, the composite z-score in [8] was 0.85; in [9], 1.77; in test [10], 0.94; in test [11], 0.723; in [13], 0.127; in test [14], 0.269. Moreover, the composite z-score in [15] is 0.971; in test [16], 3.31; in test [17] it was 1.22; in test [18] it was 1.03; in test [19], -1.4; in test [20], 1.08. Moreover, the z-score in test [2] is -0.903. In addition, the composite Z-score in [12] was 0.146 (inactive).
As to `COC(=O)C(CC#Cc1ccc2c(c1)[C@]1(C(=O)N2)[C@H](C(=O)N2CCc3cc(OC)c(OC)cc3C2)[C@H]2C(=O)O[C@H](c3ccccc3)[C@H](c3ccccc3)N2[C@@H]1c1ccc(O)cc1)C(=O)OC`, the composite z-score in test [1] is 1.27; in [3], 1.35; in test [4], 1.35; in [5], 0.537; in test [6] it was -0.0303; in test [7], 0.529. The composite z-score in test [8] was -0.491; in test [9], 0.908; in test [10] it was 1.12; in [11], -1.1; in test [13], 0.233; in test [14], 0.0273. The composite z-score is 0.326 in test [15]; 1.64 in test [16]; -0.137 in test [17]; 1.29 in test [18]; 1.25 in test [19]; 1.16 in test [20]. Further, in test [2], the z-score is -1.06. The composite Z-score in test [12] was -0.0536 (inactive).
As to `Cc1cc(C)c(C(O)C2C=CC3C(=O)N(c4ccccc4)C(=O)C3N2Nc2ccccc2)c(C)c1` (stereo not given), the composite z-score was 1.16 in test [1]; 0.109 in [3]; 1.6 in test [4]; 1.03 in test [5]; 0.216 in test [6]; -0.0791 in [7]. The composite z-score in [8] turned out to be 1.99; in test [9], 1.1; in [10], 2.38; in test [11], 0.767; in test [13] it was 0.236; in test [14], 0.294. Further, the composite z-score was 0.781 in test [15]; 2.13 in [16]; 0.0109 in [17]; 1.3 in test [18]; -0.194 in test [19]; 1.18 in test [20]. Further, in [2], the z-score was -0.177. Besides, the composite Z-score in [12] was 0.0805 (inactive).
